Reference: PubChem BioAssay (EPA / NIEHS)
Inconclusive results are not listed. Active and inactive are the calls of the source. Rule for the calls: active = hit-call score of the fitted dose curve at least 0.9, where 1 is the maximum; inconclusive = response in the unintended direction; inactive = score below 0.9.

Target: human Peroxisome Proliferator-activated Receptor delta (PPARd), PPARD (gene 5467) (UniProt Q03181)
Assay: ATG_PPARd_TRANS: Attagene TRANS-FACTORIAL HepG2 Assay for human Peroxisome Proliferator-activated Receptor delta (PPARd) (AID 2283002)
Method in brief: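 Fluorescence from capillary electrophoresis of labelled RT-PCR reporter fragments gives the signal; DMSO sets baseline. Cells: HepG2 transiently carrying GAL4-UAS reporter units plus chimeric nuclear receptor-Gal4 proteins, exposed to chemicals for 24 h.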

human Peroxisome Proliferator-activated Receptor delta (PPARd), PPARD (gene 5467), sequence (Q03181 whole entry, looked up): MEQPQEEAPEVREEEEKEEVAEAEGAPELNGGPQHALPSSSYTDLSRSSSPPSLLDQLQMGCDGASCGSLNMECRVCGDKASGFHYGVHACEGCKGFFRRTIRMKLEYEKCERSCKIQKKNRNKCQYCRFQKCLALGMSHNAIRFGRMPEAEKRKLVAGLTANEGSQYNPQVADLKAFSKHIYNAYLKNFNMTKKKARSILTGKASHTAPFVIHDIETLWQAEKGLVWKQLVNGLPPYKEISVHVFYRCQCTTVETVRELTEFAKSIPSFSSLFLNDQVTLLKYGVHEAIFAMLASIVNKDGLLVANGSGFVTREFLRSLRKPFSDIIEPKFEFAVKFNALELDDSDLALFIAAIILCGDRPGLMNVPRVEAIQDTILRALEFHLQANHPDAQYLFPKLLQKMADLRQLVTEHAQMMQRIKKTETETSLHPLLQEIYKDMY

SMILES	outcome	AC50
Oc1ccc(Cl)cc1Cc1cc(Cl)ccc1O	inactive	
CCOC(=O)CC	inactive	
CCCCCC/C=C\CCCCCCCC(=O)O	inactive	
O=C1Nc2ccccc2C1(c1ccc(O)cc1)c1ccc(O)cc1	inactive	
C=CC(C)(CCC=C(C)C)OC(=O)CC(C)C (centres undefined)	inactive	
CC(=O)C=CC1C(C)=CCC(C)C1(C)C (centres undefined)	inactive	
ON(Cc1ccccc1)Cc1ccccc1	inactive	
CCC(=O)Oc1ccc(/C(CC)=C(\CC)c2ccc(OC(=O)CC)cc2)cc1	inactive	
CCCCCCC(O)CO (centres undefined)	inactive	
C[C@]12C=CC(=O)C=C1CC[C@@H]1[C@@H]2[C@@H](O)C[C@@]2(C)[C@H]1CC[C@]2(O)C(=O)CO	inactive	
NC(=O)OCC(COC(N)=O)c1ccccc1	inactive	
Cc1ccc(N)c([N+](=O)[O-])c1	inactive	
CCCCCCCC/C=C\CCCCCCCC(=O)OCCO	inactive	
CCCCCCCC/C=C\CCCCCCCC(=O)O		100 µM (active)
CC/C=C\C/C=C\C/C=C\CCCCCCCC(=O)O	inactive	
CN(C)c1ccc(N=Nc2ccccc2C(=O)O)cc1	inactive	
N#CCc1ccc(Cl)cc1Cl	inactive	
CC(C)c1ccc2c(c1)CC[C@H]1[C@](C)(CN)CCC[C@]21C	inactive	
CC(=O)c1ccc[nH]1	inactive	
O=S1(=O)OC(c2ccc(O)cc2)(c2ccc(O)cc2)c2ccccc21	inactive	
CC(CC=O)c1ccccc1 (centres undefined)	inactive	
CCCCCCCC(C)=O	inactive	
Cc1oncc1C(=O)Nc1ccc(C(F)(F)F)cc1	inactive	
C=C[C@](C)(O)CC[C@@H]1[C@@]2(C)CCCC(C)(C)[C@@H]2CC[C@@]1(C)O	inactive	
